GPR151 ag – human GPR151 activation. 1% of 650,000 active. AID 1508602. activation, % at 11.2 µM. Q8TDV0. PathHunter beta-arrestin GPR151 cells, luminescence; in the data active means activation above about 4.9%
Target sequence (Q8TDV0 whole entry, looked up): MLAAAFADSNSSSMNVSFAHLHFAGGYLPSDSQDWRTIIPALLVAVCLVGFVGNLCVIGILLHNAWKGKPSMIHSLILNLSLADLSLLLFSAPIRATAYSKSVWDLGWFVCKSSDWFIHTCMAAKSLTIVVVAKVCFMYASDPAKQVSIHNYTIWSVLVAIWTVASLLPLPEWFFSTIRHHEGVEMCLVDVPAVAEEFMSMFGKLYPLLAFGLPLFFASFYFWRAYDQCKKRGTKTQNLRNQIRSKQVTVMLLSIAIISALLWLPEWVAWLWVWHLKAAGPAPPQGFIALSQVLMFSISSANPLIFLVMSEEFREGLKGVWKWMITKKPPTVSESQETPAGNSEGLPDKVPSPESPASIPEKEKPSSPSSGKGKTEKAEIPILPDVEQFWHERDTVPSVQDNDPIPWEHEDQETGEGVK
MITF inh – inhibitors of human MITF. O75030. AlphaScreen MITF homodimerization, bead proximity signal. inhibition, % at 2.6 µM. 0.91% of 650,000 active. AID 1259374; in the data active means inhibition above about 50%
TEAD-YAP inh – TEAD-YAP interaction inhibition | HEK-TIYL cells, TEAD-Gal4/YAP UAS-luciferase luminescence | 1.4% of 640,000 active | AID 1259422 | inhibition, % at 9.12 µM; in the data active means inhibition above about 32%
FBW7 activator – human FBW7 E3 ligase activation, primary screen. Q969H0. normalized activity (activation), % at 26.1 µM. 0.13% of 650,000 active. AlphaScreen FBW7–phospho-cyclin E peptide binding, activator screen; in the data active means normalized activity above about 1.9%;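 further: purified mutant Fbw7 with reduced substrate affinity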
Each line names hits and unclear results; the compound was inactive in the other large screens. Rows were chosen to be rich in hits. Some 3.5% of all compounds tested hit in one or more screens of this group.

C/C(=N/NC(=O)c1ccc([N+](=O)[O-])cc1)c1ccc(O)cc1O	TEAD-YAP inh 84.0
CC(=O)c1ccccc1OCC(O)CN1CCN(Cc2ccc(Cl)cc2)CC1 (stereo not drawn)	none
Clc1ccc(-c2cn3c(n2)sc2ccccc23)cc1	FBW7 activator 2.7
Cc1cc(C)cc(N=C2NC(=O)/C(=C/c3cc(Cl)cc(Br)c3O)S2)c1	none
COc1ccc(CN2CCCCC2)c(OC)c1OC	none
CCOc1ccc(Nc2nc(-c3c(C)nc4sccn34)cs2)cc1	TEAD-YAP inh 61
O=C1NC(c2ccncc2)Nc2ccccc21 (stereo not drawn)	none
COc1ccccc1/C=C/CN1CCN(Cc2ccccc2)C(CCO)C1 (stereo not drawn)	none
CN(C)c1ccc(C2NC(=O)c3ccccc3N2)cc1 (stereo not drawn)	TEAD-YAP inh 56.4
CC(O)c1ccc(Nc2nccc(-c3cccc(NS(C)(=O)=O)c3)n2)cc1 (stereo not drawn)	TEAD-YAP inh 77
CCCc1ccc(-c2ccc(C(=O)Oc3ccccc3F)cc2)nc1	TEAD-YAP inh 55.3
Cc1cc(C)n(-c2cccc(CN(C)Cc3nc(-c4ccc5c(c4)OCO5)no3)c2)n1	none
CCOC(=O)N1CCN(c2cc(-c3cccnc3)nc(C)n2)CC1	none
CNC(=O)c1ccccc1Nc1cc(NC(=O)Cc2ccccc2F)ncc1C(F)(F)F	TEAD-YAP inh 81
COc1ccc(CC(=O)NCc2ccc(F)cc2)cc1	TEAD-YAP inh 46.2
Cc1cccc(-c2nc(C)c(CCNC(=O)c3ccco3)s2)c1	none
COc1cc(C(=O)Nc2ccc(N3CCCC3)c(Cl)c2)cc(OC)c1OC	TEAD-YAP inh 42
Oc1ccccc1-c1nc2cnccn2c1NCc1ccc2c(c1)OCO2	TEAD-YAP inh 57.3
O=C(O)c1cc(-c2ccc(/C=C3\Sc4ccccc4C3=O)o2)ccc1Cl	none
CC1CCN(CC(=O)Nc2ccccc2N2CCCCC2)CC1	none
CC(=O)Nc1cc(OC(C)=O)c2nonc2c1OC(C)=O	TEAD-YAP inh 99
O=C(Cn1cccc1)NCc1ccc(F)cc1	none
CCNc1cc(N2CCCC2)c2noc3c2c1C(=O)c1ccccc1-3	none
CCOc1ccc2[nH]c3nc(SCc4cccnc4)nnc3c2c1	none
COc1cc(C2CC(c3ccc(Cl)cc3)Nc3ncnn32)cc(OC)c1OC (stereo not drawn)	TEAD-YAP inh 54
N#CC1=C(N)OC2=C(C(=O)CC(c3ccccc3)C2)C1c1ccc(Br)cc1 (stereo not drawn)	none
Cc1cc(Br)ccc1N1C(=O)/C(=C/c2ccc(Cl)cc2)C=C1c1ccccc1	FBW7 activator 1.9
Cc1cc(-c2ccccc2)n(-c2cc(Nc3cccc(F)c3)ncn2)n1	none
O=C(NC(=S)NC1CCS(=O)(=O)C1)c1ccccc1Br (stereo not drawn)	none
CCN(CC)CCn1c2ccccc2n2cc(-c3ccc(Cl)cc3)nc12	FBW7 activator 4.3
O=C(O)c1cccc2[nH]c(C(F)(F)F)nc12	none
COc1ccc(NC(=O)c2cnc(N3CCN(c4ncccn4)CC3)c3ccccc23)c(OC)c1	TEAD-YAP inh 50
O=C(NCc1cccnc1)/C(=C/c1ccc(-c2ccc(Br)cc2)o1)S(=O)(=O)c1ccccc1	TEAD-YAP inh 35
CC1CCN(c2ncnc3scc(-c4ccccc4)c23)CC1	none
CCOc1ccc(C(=O)CN2CCN(c3ccc(F)cc3)CC2)cc1	none
CCN(CC)S(=O)(=O)c1cc(C(=O)Oc2cccc(NC(=O)c3ccccc3Cl)c2)ccc1C	TEAD-YAP inh 55
CC1(C)N=C(N)N=C(N)N1c1cc(Cl)ccc1Oc1ccc2ccccc2c1Br	none
O=C(O)c1ccccc1Nc1cccc(OCc2ccc3ccccc3n2)c1	TEAD-YAP inh 46
COc1cc(NC(=O)c2cccc(-c3cccc(C(C)=O)c3)n2)cc(OC)c1OC	TEAD-YAP inh 36
COc1ccc(/C=C/C(=O)Nc2ccc(N3CCOCC3)c(Cl)c2)cc1	none
CC(C)n1cnc2cc(S(C)(=O)=O)ccc21	none
CC(=O)N1CCc2c(sc(NC(=O)CCc3ccccc3)c2-c2nc3ccccc3s2)C1	none
Cc1cnc(Nc2ccccc2)nc1Nc1ccc(N2CCOCC2)cc1	TEAD-YAP inh 62
CN(C)/N=C/C=C1\CC/C(=C\c2ccco2)C1=O	MITF inh 55
CNC(=O)c1c(NC(=O)c2ccccc2F)sc2c1CCCC2	none
CCCCCCn1c(CN2CC(C)CC(C)C2)nc2c1c(=O)n(C)c(=O)n2C (stereo not drawn)	none
COc1ccc(C2CC(c3cccs3)=NN2C(=O)CSc2nnc(CNC(=O)c3ccccc3OC)n2-c2ccc(F)cc2)cc1 (stereo not drawn)	none
O=C(c1ccc2c(=O)n(Cc3ccc(Cl)cc3)c(=S)[nH]c2c1)N1CCN(Cc2ccc3c(c2)OCO3)CC1	none
CC(C)(C)c1ccc(-c2c(C#N)c(N)nc3c2CCCCC3)s1	none
Cc1[nH]c2c(C(=O)NCC3Cc4c(F)ccc(-c5ncccn5)c4O3)cccc2c1C (stereo not drawn)	TEAD-YAP inh 32
CC(=O)N(Cc1ccc(F)cc1)C1=C(NCCc2ccccc2)C(=O)c2ccccc2C1=O	TEAD-YAP inh 60
CC(=O)NC(Nc1nnc(-c2ccc(C)cc2)s1)C(Cl)(Cl)Cl (stereo not drawn)	TEAD-YAP inh 49
COc1cccc(/C=C2\C(=O)ON=C2C)c1OCc1ccccc1Cl	MITF inh 74
CC1CCN(C(=O)Nc2ccc(Cl)cc2)CC1	none
Cc1c(OC(=O)C2CCCCC2)ccc2c3c(c(=O)oc12)CCC3	none
Cc1oc(-c2ccc(Cl)cc2)nc1CSCC(=O)N1CCC2(CC1)OCCO2	TEAD-YAP inh 38
O=C(Nc1c(F)cccc1F)N1CCC(Cn2cnc3ccccc32)CC1	none
COc1ccc2c(C)nc(N3CCC(NCc4cc(F)cc(F)c4)CC3)nc2c1	none
CC(=O)Nc1ccc(Nc2nc(-c3c(C)nc4cc(C)ccn34)cs2)cc1	TEAD-YAP inh 57
COCCN1C(=O)/C(=C\c2cc(C)n(-c3ccc(Cl)cc3)c2C)C(C(=O)OC)=C1C	none
CCCn1c(N2CCN(CC(=O)Nc3ccc(C(C)=O)cc3)CC2)nc2ccccc21	none
CC(C)NC(=O)[C@H]1C[C@@H](c2cccs2)NS(=O)(=O)N1C	none
O=C(Nc1sc2c(c1C(=O)O)CCCC2)c1ccccc1F	TEAD-YAP inh 52
COc1cc(Nc2nc(Nc3ccc(N4CCOCC4)cc3)ncc2C)cc(OC)c1OC	TEAD-YAP inh 66
CCCc1sc(NC(=O)c2ccc(C)cc2)c(C(=O)O)c1C	TEAD-YAP inh 52
Cc1cccc(Nc2nc3nonc3nc2Nc2ccc(F)cc2)c1C	TEAD-YAP inh 35
CCOc1cc(CN2CCc3nnc(-c4ccccc4)n3CC2)ccc1O	none
CCOC(=O)c1cnc2ccc(OCC)cc2c1NCCCN(CC)CC	TEAD-YAP inh 33
Cc1ccc(-c2nc(-c3ccccn3)no2)cc1Cl	TEAD-YAP inh 84
C/C(=N\NC(=O)c1nnn(-c2nonc2N)c1-c1ccccc1)c1ccc(O)cc1O	TEAD-YAP inh 43
